# The supplement of paper PMC11417369
# Over roughly 25,000 sequences, “ln(normalized median fluorescence intensity)” has its median near 9.3; the highest 2% begin near 10. The list comes from a sample in which the highest values are over-represented; it also holds similar and randomly drawn sequences.
# System: PF3D7_0420300 AP2 domain 1 (GST-tagged)
# Assay: gcPBM binding intensity (ln(normalized median fluorescence intensity)); higher = stronger DNA binding
# Method in brief: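 Binding of GST-tagged P. falciparum DNA-binding domains, expressed in E. coli and used at about 25 μg on average, was carried out for 1 h in 1× PBS containing 1% milk, 0.2 mg/ml BSA, 0.5% salmon testes DNA and 0.03% Triton X-100. The target was an Agilent 4 × 180k array of primer-extended double-stranded 36-bp intergenic genomic probes plus negative controls, read with Alexa488 anti-GST antibody at 488 nm. Binding intensity is the highest Masliner-normalised natural-log median intensity across replicate spots of either probe orientation.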
row,Sequence,gcPBM binding intensity (ln)
1,TGGTAATACCCATACACACACACATACCCATATATA [CACACA_site5509],10.1
2,TGATCAATGGATTTAACACACAAAAAAAAAAAAAAA [CACACA_site3845],9.11
3,AATATACATAACAAGGTGCAAAAAATATTGTTCATA [GTGCAC_site9499],9.5
4,ATTCATTCATATGTTACACACACACCCACCCATAAA [CACACA_site9066],10.2
5,AAAAAAAAAAAAAACACACACACACCCACATATACA [CACACA_site2663],10.1
6,ATATAAAGAAAAGGAACACACAAATATATATATATA [CACACA_site463],9.57
7,TATATAAATGGACACACACACACCTTATAATTATTA [CACACA_site6093],10.2
8,ATAATAATTAACCTATGTACATAGGAAAGTCATAAA [XGTACX_site4387],9.29
9,ATAATTATATTTTATTCACACATCGTTATATAGTAA [CACACA_site4743],9.31
10,TAATATACTTAATACACACACGAATATTTATAAATA [CACACA_site6675],9.73
11,CACGCATATATACATACATGCATATATACATCCATG [TGCATGCA_site667],9.27
12,TTATCCTTGTAACAATGTACACATTATTTAATACTT [XGTACX_site1830],9.29
13,ATACAACAGATATATACACACATATAACAATAATAA [CACACA_site7560],9.93
14,TAATAAAAAATATATACACACAAATAAATAAATAAA [CACACA_site4037],9.83
15,TAATATTATTATTTTACACACTTTTTTCCTTTTATC [CACACA_site2457],9.45
16,CAATCAAATAGACACACACACACCTAAACATAAAAG [CACACA_site7322],10.1
17,AAAAAAAAAAAAAAAACACACAGAAATATATATATA [CACACA_site4611],9.55
18,TGGATATATGTAAAAATTGCAAGAAAGATAAAAGGA [CACACA_negctrl_site64],9.6
19,ATACATATATATATATGTACATATATTTATATTTAT [XGTACX_site3155],9.21

row,Sequence,gcPBM binding intensity (ln)
1,AGTTAATGAATAGGCACACATATATCTGTATAAATA [CACACA_site4448],9.47
2,ATATATCATAATAGAGGTACACATATTATATATATA [XGTACX_site782],9.29
3,TACCTATAAAAGTACACACACACACGGATATAAATA [CACACA_site6569],10.3
4,CACATACACATACACATACACACGCATAGAAACATA [CACACA_site2136],9.79
5,TATATAAATATACAAACACACATACAAACATATATA [CACACA_site4754],9.9
6,TATAAATATACACCCACACACATATATAAATAAATA [CACACA_site7717],9.89
7,TTTTAACATAGAAGTACACACATATAATCAATCATA [CACACA_site5313],9.6
8,TTATATTAAACAAACACACACATATATATATATATA [CACACA_site2382],9.53
9,GAAATAGAGAAACACACACACATATATTTATGTATT [CACACA_site3967],9.99
10,CTTATATATTGCCCTTCACACACACCCATATATATA [CACACA_site8795],10.1
11,AAAAAAAAAAGACACACACACACATACACATACATA [CACACA_site7362],10.2
12,ATCAGTCGGCAGGACAGTACACAGTAGCCAGAAAAT [XGTACX_site2550],9.49
13,TATATATATATACCAACACACATACATATATATATA [CACACA_site8530],9.68
14,AAAAACAACACAGATAAATTAACACACACACACATA [XGTACX_negctrl_site588],10.2
15,AATAAATATATAAATACACACAAACATACATATATA [CACACA_site9340],9.96
16,TATAACATAAAACACACACACATACATACACAAAAA [CACACA_site1804],10.1
17,CTATAATAATAAAGTGAACACACACCGATAATATAT [CACACA_site9377],9.78
18,CACAAACAAAGACACACACACACACGCACAAAAATG [CACACA_site7193],10.1
19,TGTATTAATAAAAATACACACATCATATTATAGAAA [CACACA_site7629],9.49

row,Sequence,gcPBM binding intensity (ln)
1,TATTTATAATTATAATAATATATATATATATATATA [TGCATGCA_negctrl_site173],8.83
2,ATGGGTATATTTCCACGTACAAAAAATCCGAATTGC [XGTACX_site1490],9.23
3,ATATATATATAATAAGTGCAAAAAAAAGAAAAAAAT,9.74
4,TTATGTTCATTATATGCACACATATATATAAATGTA [CACACA_site8947],9.24
5,GTACTTGTATTATGCACACATATAATTAAACATATA [CACACA_site3312],9.41
6,ACATAAAAATTATGCACACTTAATAAAGCGAAATGT [CACACA_site3183],9.45
7,AAGACACAAAAACACACACACATACATACATACATA [CACACA_site454],9.91
8,AAGCATACATCAAGCACACACACACCCACAGAGACA [CACACA_site4362],9.89
9,TAAAACAATACTTTGTGCTTCTCTGGTTTTTTTTTT [GTGCAC_negctrl_site284],9.26
10,ATATTATTGTAGAAATGTACATATATATATATATAT [XGTACX_site1882],9.31
11,TATATATATAAATACACACACACACCCCAAAGCGTA [CACACA_site4211],10.1
12,AAAAAAAAAAAAAACACACACACACGCACATATACA [CACACA_site7288],10.2
13,AAAAGGTATGTTATACATAGATATGCACATATATGT [TGCATGCA_negctrl_site96],9.29
14,TAAAAAGGAAAACACACACACACATATATATATATA [CACACA_site3588],9.9
15,ATAAAAAATATCACATAAAATAAAAAAAGAAAGGAT [XGTACX_negctrl_site294],9.62
16,ATTATAAATATATTTTGTACTTAAAAGGAAAAAAAA [XGTACX_site55],9.02
17,TTTAAAAGATAAAACACACATACTAATAAAAAACAA [CACACA_site2556],9.71
18,CATATATAGATATATACACACATACATACATACATA [CACACA_site7748],9.59
